The structures appear in SMILES notation. Values joined by “and” are separate entries in the source; they are usually repeats but may differ in a detail not shown here. Equal values may be shown once. Records with an inconclusive call do not appear. Active and inactive are the calls of the source. The call rests on the fitted dose curve; in most records, active means well fitted inhibition curve with a large enough effect; inconclusive means small, poorly fitted or top-dose-only effect; inactive means flat fitted curve, though single readings scatter.
Potency means the concentration at half of the fitted maximal effect.

The assay can be described thus: Primary qHTS for inhibitors of nuclear receptor binding SET domain protein 2 (NSD2) in an isogenic RCH-ACV NSD2 p.E1099K mutant (9B) (AID 1645876). Further: nearly all actives have a fitted effect of over 70% in size. The settings on record: RCH-ACV (leukaemia line) NSD2 E1099K (9B) viability, CellTiter-Glo, 72 h; series mostly up to 44.9 µM. (In general: qHTS replaces the single test concentration by a dilution series.)
As to `C[C@H]1O[C@@H](n2cnc3c(N)ncnc32)C[C@@H]1O`, the Potency result is “inactive”. Under `OCc1nnc2n1-c1ccc(Cl)cc1C(c1ccccc1Cl)=NC2` stands “inactive”. Under `CC[C@H]1C2CC3[C@@H]4N(C)c5ccccc5[C@]45C[C@@H]([C@H]2[C@H]5O)N3[C@@H]1O` stands “inactive”; under `CO[C@@H]1C[C@H](O[C@H]2CC[C@@]3(C)C(CCC4C3CC[C@]3(C)[C@@H](C5=CC(=O)OC5)[C@@H](OC(C)=O)CC43O)C2)O[C@H](C)[C@@H]1O[C@H]1O[C@H](CO[C@@H]2O[C@H](CO)[C@@H](O)[C@H](O)[C@H]2O)[C@@H](O)[C@H](O)[C@H]1O` (stereo partly drawn), 346 nM (active).

In the case of `CC[C@@]1(O)C(=O)OCc2c1cc1n(c2=O)Cc2cc3c(OC)cccc3nc2-1`, the Potency is 7.1 nM (active). Under `CC1=CC2OC3[C@H](O)C[C@@](C)([C@]34CO4)[C@@]2(CO)[C@H](O)C1=O` (stereo partly drawn) stands 1630 nM (active); under `C=C1[C@@H](C)[C@H]2[C@H](Cc3ccccc3)NC(=O)[C@]23OC(=O)/C=C/C(=O)CCC[C@@H](C)C/C=C/[C@H]3[C@@H]1O`, 1450 nM (active). The value for `C[C@H](CCC(=O)O)C[C@H](C)C[C@H](C)C(=O)/C=C(\O)[C@H](C)C[C@H](C)C/C=C/[C@@H](C)[C@@H](O)[C@@H](C)[C@@H](O)C[C@@H]1CC[C@@](C)([C@H]2CC[C@@](C)([C@@H](C)O)O2)O1` was 7090 nM (active). The value for `CN(C)c1cc2c(cc1Sc1nc3c(N)nccc3n1CCNCC(C)(C)C)OCO2` was 459 nM (active) and 662 nM (active). Regarding `C[C@H]1C/C=C/[C@H]2[C@@H]3O[C@]3(C)[C@@H](C)[C@H]3[C@H](Cc4ccccc4)NC(=O)[C@]32OC(=O)O/C=C/[C@@](C)(O)C1=O`, the Potency is 632 nM (active). Under `CC(C)(C)[C@]1(O)C[C@@H]2OC(=O)C[C@@]23C(=O)O[C@@H]2OC(=O)[C@@H](O)[C@]213` stands “inactive”. With `N#CC(O[C@@H]1O[C@H](CO)[C@@H](O)[C@H](O)[C@H]1O)c1ccccc1` (stereo partly drawn), the Potency entry was “inactive”. Under `COC1CC(O[C@H]2CC[C@]3(C)C4CC[C@]5(C)[C@@H](C6=CC(=O)OC6)[C@@H](OC(C)=O)C[C@]5(O)C4CC[C@@H]3C2)OC(C)C1O` (stereo partly drawn) stands 224 nM (active). In the case of `CC(=O)O[C@H]1CN2CCC1CC2`, the Potency entry is “inactive”. Under `CC(=O)OC[C@]12C[C@H](O)C(C)=C[C@H]1O[C@@H]1[C@H](O)[C@@H](OC(C)=O)[C@@]2(C)[C@]12CO2` stands 6.4 nM (active). The value for `CC1=CC(=O)[C@@H](O)[C@]2(C)C3[C@@H](O)[C@@H]4OC(=O)[C@@H]([C@H]4C)[C@]3(C)C(=O)C[C@@H]12` (stereo partly drawn) was 2260 nM (active); that for `CC[C@@H]1C[C@H]2CC[C@H](O2)[C@H](C)C(=O)O[C@@H](C)C[C@@H]2CC[C@@H](O2)[C@@H](C)C(=O)O[C@H](CC)C[C@H]2CC[C@H](O2)[C@H](C)C(=O)O[C@@H](C)C[C@@H]2CC[C@@H](O2)[C@@H](C)C(=O)O1` was 19.2 nM (active); that for `N#Cc1cn([C@@H]2O[C@H](CO)[C@H](O)[C@@H]2O)c2ncnc(N)c12` was 12.9 nM (active).

The values above are taken from PubChem BioAssay (NCATS).
